Bioassay records deposited in PubChem by National Center for Advancing Translational Sciences (NCATS).
The sample as a whole holds a higher share of hits than the screen did.
KDM5B inhibitor: Primary screen for KDM5B Histone Demethylases FDH-coupled qHTS | Lysine-specific demethylase 5B (Homo sapiens), Q9UGL1 | KDM5B demethylase, FDH-coupled NADH fluorescence (FDH is formaldehyde dehydrogenase) | Potency, µM (doses to about 57.7 µM), hits mostly inhibitors | actives 2.6% (n = 220,000); active = well fitted inhibition curve with a large enough effect; also: 0% is about no effect; nearly all actives have a fitted effect of over 70% in size
Target sequence (Q9UGL1 whole entry, looked up): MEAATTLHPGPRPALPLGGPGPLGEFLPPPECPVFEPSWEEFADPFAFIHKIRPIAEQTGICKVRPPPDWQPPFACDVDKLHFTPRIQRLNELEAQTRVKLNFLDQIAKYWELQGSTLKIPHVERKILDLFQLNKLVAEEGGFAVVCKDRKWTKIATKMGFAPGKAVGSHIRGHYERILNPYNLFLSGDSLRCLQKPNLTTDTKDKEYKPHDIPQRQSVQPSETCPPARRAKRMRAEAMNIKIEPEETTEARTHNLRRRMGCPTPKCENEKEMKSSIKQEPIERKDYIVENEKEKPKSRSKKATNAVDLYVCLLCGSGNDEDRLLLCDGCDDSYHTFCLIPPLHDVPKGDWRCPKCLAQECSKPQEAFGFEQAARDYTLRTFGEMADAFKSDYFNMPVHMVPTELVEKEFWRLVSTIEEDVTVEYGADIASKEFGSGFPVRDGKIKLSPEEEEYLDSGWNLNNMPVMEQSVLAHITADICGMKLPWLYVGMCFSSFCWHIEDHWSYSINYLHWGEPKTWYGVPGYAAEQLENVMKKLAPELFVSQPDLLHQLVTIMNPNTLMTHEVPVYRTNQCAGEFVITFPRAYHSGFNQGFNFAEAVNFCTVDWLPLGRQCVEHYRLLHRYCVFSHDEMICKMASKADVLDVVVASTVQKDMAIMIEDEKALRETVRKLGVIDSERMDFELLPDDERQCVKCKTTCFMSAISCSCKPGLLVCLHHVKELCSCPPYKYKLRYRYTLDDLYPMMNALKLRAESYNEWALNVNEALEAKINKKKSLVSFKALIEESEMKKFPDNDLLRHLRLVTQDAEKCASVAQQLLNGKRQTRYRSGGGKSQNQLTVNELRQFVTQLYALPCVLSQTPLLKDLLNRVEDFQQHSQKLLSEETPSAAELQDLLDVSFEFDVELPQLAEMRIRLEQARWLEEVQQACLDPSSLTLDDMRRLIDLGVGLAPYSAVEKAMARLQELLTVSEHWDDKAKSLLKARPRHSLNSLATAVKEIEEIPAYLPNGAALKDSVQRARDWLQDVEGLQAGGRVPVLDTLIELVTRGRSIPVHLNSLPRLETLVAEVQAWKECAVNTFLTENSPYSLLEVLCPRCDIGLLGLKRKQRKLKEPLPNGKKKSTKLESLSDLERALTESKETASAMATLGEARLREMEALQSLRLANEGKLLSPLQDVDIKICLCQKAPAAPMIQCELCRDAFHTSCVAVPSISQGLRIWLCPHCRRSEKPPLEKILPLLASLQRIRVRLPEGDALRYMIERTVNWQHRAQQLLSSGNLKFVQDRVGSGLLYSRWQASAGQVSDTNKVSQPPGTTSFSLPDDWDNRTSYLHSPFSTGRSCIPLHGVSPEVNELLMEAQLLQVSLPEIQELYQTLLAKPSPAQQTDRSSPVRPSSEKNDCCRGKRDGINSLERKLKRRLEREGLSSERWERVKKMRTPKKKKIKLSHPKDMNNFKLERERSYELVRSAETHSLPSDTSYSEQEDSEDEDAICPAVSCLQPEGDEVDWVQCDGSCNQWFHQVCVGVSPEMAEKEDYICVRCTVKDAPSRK
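qHTS format, multiple compound concentrations. Buffer 50 mM HEPES pH 7.5/0.01% Tween-20; 200 nM KDM5BΔAP final; 10 min compound preincubation; substrate-mix levels 12.5 µM peptide, 25 µM α-KG, 0.25 mM NAD⁺; 30 min RT; ΔRFU.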
* = called active by the depositor; i = inactive; ! = not confirmed by another sample. Potency is read from the fitted curve at half-maximal effect.

SMILES	KDM5B inhibitor
Cc1cnn(CC(=O)N2CCC3(CC2)CN(c2ncccn2)CC3CO)c1 (configuration not stated)	35µM*
CCCCOC(=O)/C(C#N)=C/c1c[nH]c2ccccc12	i
Cc1ccc(OCC(O)Cn2c(N(C)Cc3ccccc3)nc3c2c(=O)[nH]c(=O)n3C)cc1 (configuration not stated)	i
Cc1noc(C(C)Sc2nc(C3CC3)nc3ccccc23)n1 (configuration not stated)	i
COc1ccc(NC(=O)C2CCN(C(=O)c3ncn4c3COC(c3ccccc3)C4)CC2)cc1Cl (configuration not stated)	i
FC(F)(F)c1ccc(N2CCC(N[C@@H]3C[C@@H]4OCC[C@@H]43)CC2)nc1	20µM*
Cc1cn2c(=O)cc(CN3CC[C@@](C)(O)[C@@H](O)C3)nc2s1	32µM*
Cc1noc2nc(C(C)C)cc(C(=O)NC3CCCc4c3[nH]c3c(Cl)cccc43)c12 (configuration not stated)	i
CC1=C[C@@H](CNC(=O)c2ccccc2)[C@H](C(C)C)C[C@H]1CC(=O)N1CCN(C)CC1	i
Cc1noc(C)c1CC(=O)N[C@@H]1CN(c2ccncn2)C[C@H]1CN(C)C	i
CNC(=O)[C@@H]1CN(C(=O)c2cocn2)C[C@H]1COC	i
CCOC(=O)CN1CCN(c2nc3c(c(=O)[nH]c(=O)n3C)n2Cc2cccc3ccccc23)CC1	i
Clc1ccccc1C1Cn2nnc(-c3noc(C4(c5ccccc5)CC4)n3)c2CO1 (configuration not stated)	i
CCn1c(SCC(=O)N(C)CCOc2ccc(Br)cc2)nnc1C1CC1	i
COc1cccc(-c2cccc(COc3cnc4c(ccn4CC(=O)O)c3)c2)c1F	35µM*
CCCCNc1nc(-c2ccc3c(c2)CC(=O)N3)cs1	i
COc1ccc(OC(C)C(=O)NCc2nc(-c3cccc(C)c3)no2)cc1 (configuration not stated)	i
CNc1ncccc1C(=O)N[C@H](c1cccs1)C1CC(O)C1 (some centres not stated)	28µM*
CC(=O)N1Cc2ccccc2CC2(CCCN(CC3CCNC3)C2)C1 (configuration not stated)	25µM*
O=C(CSc1ccccc1)Nc1ccc(N2CCOCC2)c(F)c1	i
COc1ccc2oc(=O)c(-c3nc4ccc(C)cc4[nH]3)cc2c1	i
CCN(Cc1cccc(F)c1)C(=O)Nc1ccc(N2CCN(C)CC2)cc1	i
CN(C)c1cccc(C(=O)Nc2ccc(CC#N)cc2)c1	i
COc1ccc(-c2noc(-c3ccc(N4C[C@H]5CC[C@H]4C5)nc3)n2)cc1	32µM*
COc1ccc(/C=C/c2nc3cc(C)c(C)cc3s2)c(OC)c1OC	i
SMILES	KDM5B inhibitor
O=C(NC1(c2ccccc2)CCC1)c1cccc(C(F)(F)F)c1	i
COCCNc1ccc(-c2noc([C@@H]3CCCN3C3CCC3)n2)cn1	i
CC(NC(=O)c1ccc(Cl)c(Cl)c1)C1CC2CCC1C2 (configuration not stated)	i
CCc1ccc(-c2nc(CS(=O)CC(=O)NCC(OC)OC)c(C)o2)cc1 (configuration not stated)	i
FC(F)(F)C1(C(F)(F)F)C2C=CC(C2)N1c1ncccn1 (configuration not stated)	i
Cc1ccc(S(=O)(=O)N(CC(=O)N2CCc3ccccc3C2)Cc2c(F)cccc2Cl)cc1	i
COc1ccc(CNC(=O)c2ccc3c(c2)NC(=O)CCS3)cc1	i
CNc1nc2c(s1)C[C@]1(C)CCC([C@H](C)C(=O)N3CCSCC3)[C@H](O)[C@H]1[C@@H]2C (some centres not stated)	i
O=C(C1CC1)N1CCCCC1c1nc(C2CCOCC2)n[nH]1 (configuration not stated)	i
Cc1ccc(C)c(-c2cc3c(=O)n(CCNC(=O)c4ccccc4)ccn3n2)c1	i
CN(CCc1nc2c([nH]1)CC(C)(C)CNC2=O)c1ccccc1	i
O=C(c1ccc2c(c1)OCO2)N1CCC(c2nnc3n2CCNC3)CC1	50µM*
CCOc1ccc(N2CC(C(=O)Nc3ccc(Cl)cn3)CC2=O)cc1 (configuration not stated)	i
CCCNC(=O)Cc1csc2nc(C)c(-c3cc(C)n(-c4ccc(C)cc4)n3)c(=O)n12	28µM*
CCCCn1nc(C(=O)Nc2cc(C(F)(F)F)ccc2N2CCOCC2)c2ccccc2c1=O	i
COCc1ccc2c(c1)c(OC(C)(C)C(=O)N1CC(O)C1)nn2Cc1cccnc1	i
O=C(O)C1COCCO1 (configuration not stated)	i
O=C(Nc1ccc(F)cc1)N1CCOc2ccc(CN3CCc4ccccc4C3)cc2C1	i
Cc1nc2ccc(S(=O)(=O)N(CC(=O)N3CCCC3)Cc3ccccc3)cc2s1	i
CCCNC(=S)Nc1ccc(C)cc1	i
CC(C)CCNC(=O)c1cnc2c(c1)N(C(=O)Cc1cn(C)c3ccccc13)CCC2	i
Cc1ccc(/C(O)=C2\C(=O)C(=O)N(CCCO)C2c2ccccc2)cc1 (configuration not stated)	i
Cc1cccc(NC(=O)N2CCCC(c3nnnn3C)C2)c1 (configuration not stated)	i
O=C1[C@@H]2C[C@@H](CN2Cc2cnc3ccccc3c2)Oc2ccccc2N1CC1CC1	45µM*
O=S(=O)(Nc1nc2ccccc2nc1Nc1cccc(C(F)(F)F)c1)c1cccs1	i
COc1ccc(-c2ccnc(-c3nnc(C)n3C(C)C)c2)cc1OC	35µM*
Nc1nccc(N2CCC3(CCC(=O)N(CC4CCCO4)C3)CC2)n1 (configuration not stated)	i
